Screen size: about 190,000 compounds; about 270 (0.14%) were called active. About 2% were inconclusive and are not listed.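 How the source made its calls: active means GTP binding activity at least 20% away from the 100% baseline, either lowered as inhibitor or raised as activator; inconclusive means flagged as likely green fluorescent, judged across all proteins in the well; inactive means the rest.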 The full list was thinned out, with actives kept by preference.
These molecules were tested against GTPase HRas (Homo sapiens) (UniProt P01112) (assay: HRas wt fluorescent GTP binding changes, either direction – biochemical, wildtype, bead-based flow cytometry, multiplex, primary screen (AID 759;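 further: 0% = unlabeled GTP competition control and 100% = no-compound control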)). Details: GST-Ras wt beads, Bodipy-FL-GTP binding, at 10 µM, actives lie on both sides.
Chain of GTPase HRas (Homo sapiens) (P01112 whole entry, looked up): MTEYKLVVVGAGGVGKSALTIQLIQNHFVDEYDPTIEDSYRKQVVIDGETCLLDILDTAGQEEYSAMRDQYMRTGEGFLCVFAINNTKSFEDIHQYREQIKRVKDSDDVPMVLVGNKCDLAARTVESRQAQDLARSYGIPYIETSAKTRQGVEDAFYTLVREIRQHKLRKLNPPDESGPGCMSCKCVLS

GTP binding activity, inactive:
N#CC1=C(N)Oc2[nH]c(=S)[nH]c(=O)c2C12C(=O)Nc1ccccc12 (stereo unspecified) 96%
COc1cc(C(=O)Nc2cc(C(F)(F)F)ccc2-n2cncn2)cc(OC)c1OC 96%
C=CCOCCN(C)C1=NS(=O)(=O)c2ccccc21 100%
CCNC(=O)CC1C(=O)N(c2ccc(F)cc2)C(=O)N1Cc1cccs1 (stereo unspecified) 100%
CN(/C(=N/S(=O)(=O)c1cccs1)c1ccccc1)c1ccc(O)cc1 88%
Cc1ccc(CC(=O)Nc2cccc(C#N)c2)cc1 98%
S=C(Cc1ccc(Cl)cc1)N1CCOCC1 94%
O=C(Nc1ccc(N2CCN(C(=O)C3CC3)CC2)cc1)c1cccs1 95%
Cc1[nH]c2c(C(=O)N3CCCC(CCC(=O)NCc4ccccc4F)C3)cccc2c1C (stereo unspecified) 106%
COC(=O)c1nn(-c2cccc(Cl)c2)ccc1=O 97%
Cc1ccccc1C(=O)Nc1ccc(N2CCCCCC2)cc1 96%
Cc1ccc(S(=O)(=O)N2CCN(C(=O)c3cccs3)CC2)cc1 93%
COC(=O)c1ccc(/C=N/OCC(=O)Nc2cc(F)ccc2F)cc1 95%
O=C(COc1ccccc1Cl)Nc1ccc(C(=O)c2ccc(C(=O)O)cc2)cc1 100%
O=C(/C=C\c1cn(-c2ccccc2)nc1-c1cccs1)N1CCOCC1 103%
Cc1nn(C)c(C)c1CN(C(=O)CCc1nnc(Cc2c[nH]c3ccccc23)o1)C(C)C 95%
NNC(=O)c1cnn(-c2ccccc2)c1C(F)(F)F 98%
CCc1ccc(CN(C)Cc2nc(Cc3ccccc3)no2)nc1 98%
CCNC(=O)CC1C(=O)N(c2ccc(OC)cc2)C(=S)N1CCc1ccncc1 (stereo unspecified) 98%
COc1c(C)cc(C(=O)C2CCCN(S(=O)(=O)c3c(C)noc3C)C2)cc1C (stereo unspecified) 96%
CN(C)c1ccc(NC(=O)CSc2n[nH]c(-c3ccco3)n2)cc1 94%
CSc1ncccc1C(=O)N1CCCC(CCC(=O)NCc2ccccc2F)C1 (stereo unspecified) 100%
Cc1cc(C)nc(NNC2=CC(=O)CC(C)(C)C2)n1 99%
CCCCNC(=O)Nc1c(C)cc(SC#N)cc1C 95%
COc1cccc(C(=O)Nc2cccnc2)c1OC 98%
Cc1ccc(CN(Cc2cccnc2)C(=S)Nc2cccc(Cl)c2C)cc1 95%
O=C(Nc1ccc(Br)cn1)c1ccc([N+](=O)[O-])o1 98%
CCn1cc(-c2cc(C(=O)O)on2)c(C)n1 95%
Cc1ccc(C(=O)O)cc1NC(=O)c1ccc(Cn2nc(C)c(Cl)c2C)o1 100%
Cc1cccc(NC(=S)Nc2ccc(Cl)c(Cl)c2)c1 95%
CN1CCN(C(=O)N2c3ccccc3CCc3ccccc32)CC1 102%
COc1cc2nc(CN(C)Cc3ccc(F)cc3)[nH]c(=O)c2cc1OC 97%
O=C(COC(=O)c1cnccn1)Nc1cccc2ccccc12 96%
O=C(C1CCN(S(=O)(=O)c2ccc(Br)s2)CC1)N1CCN(C2CCCCC2)CC1 95%
CC(C)(C)n1nc2c(c1NC(=O)c1cc3ccccc3o1)CSC2 96%
C=CCOC(=O)C1=C(C)N=C2SCCC(=O)N2C1/C=C/c1ccccc1OC (stereo unspecified) 99%
O=C(NCc1ccncc1)C(=O)NCc1ccco1 97%
CN(CC(=O)NC1CCCC1)S(=O)(=O)c1cnc[nH]1 104%
O=C(CN(C(=O)c1csnn1)c1cccc(F)c1)NCc1ccc(F)cc1 99%
C=C(C)CNC(=S)N/N=C/c1ccccc1OCC(=O)O 95%
CCC(=O)OCCNc1nc(-c2ccccc2)nc2ccccc12 98%
O=C(Nc1ccccc1C(=O)N1CCOCC1)c1ccc(CSc2ccccc2)cc1 100%
S=c1ccc2ccccc2[nH]1 98%
COc1cccc(OC)c1C(=O)NC(=S)NCc1ccco1 95%
COc1ccccc1CC(NC(C)=O)C(=O)NC1CCN(C(=O)Nc2ccccc2Cl)CC1 (stereo unspecified) 101%
O=C(O)CC1S/C(=N\N=C/c2ccccc2O)N(c2ccc(O)cc2)C1=O (stereo unspecified) 97%
O=S(=O)(NCc1ccccc1)c1ccc(S(=O)(=O)N2CCCC2)cc1 101%
Cc1cccc(NC(=O)CSc2nc3[nH]ncc3c(=O)[nH]2)c1 97%
CCSc1nc(C)c(CCOc2cccc(C)c2)c(=O)[nH]1 98%
O=C(N/N=C/c1ccc([N+](=O)[O-])o1)c1cccc(S(=O)(=O)N2CCOCC2)c1 96%
CCOc1ccc(OCc2cccc(C(=O)N(CC)CC)c2)cc1 98%
Cc1cccc(C(=O)N2CCC(c3nc4ccccc4s3)CC2)c1 95%
COc1cc(C(=O)N2C(=O)c3cccc(N)c3C2=O)cc(OC)c1OC 95%
COc1cc(/C=N/Nc2ccc(C)cc2)cc(Br)c1O 96%
O=C(NC(=S)Nc1ccc(S(=O)(=O)N2CCOCC2)cc1)c1ccccc1[N+](=O)[O-] 95%

GTP binding activity, active:
O=C(O)/C=C/c1cn(Cc2ccccc2)nc1-c1cccs1 120% [activator]

— PubChem BioAssay AID759 (NMMLSC, 2007)
